# Test results taken from PubChem BioAssay (NCATS).
# Inconclusive results are not listed. A call without a number means that no potency is given here. Activity calls are given as the source filed them. Calls follow the shape of the dose curve; as a rule, active = well fitted cell-killing curve with a large enough effect; inconclusive = small, poorly fitted or top-dose-only effect, or effect the other way; inactive = no such curve, though single readings can be large or run the other way.
# Test: Quantitative High-Throughput drug screen in 47 multiple myeloma cell lines against the NCATS MIPE library collection: JJN3_DSMZ cell viability assay (AID 1918966; also: nearly all actives have a fitted effect of over 50% in size)
# Settings: JJN3 myeloma cells viability, CellTiter-Glo ATP, 48 h; series mostly up to 45.8 µM
# Summary of the method: (§1)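 qHTS of the MIPE 4.0 collection: 500 myeloma cells/well, 48 h drug exposure at 37C in 5% CO2, then CellTiter-Glo for 5 min at room temperature before luminescence reading.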
# Potency is read from the fitted curve at half-maximal effect.
row,SMILES,Potency
1,CN[C@@H](C)[C@H]1[C@H](O)C[C@@]2(C)[C@@H]3CC[C@H]4C(C)(C)[C@@H](NC)CC[C@@]45C[C@@]35CC[C@]12C,inactive
2,CC1C(=O)OC2C(O)C34C5CC(C(C)(C)C)C36C(OC(=O)C6O)OC4(C(=O)O5)C12O (centres undefined),inactive
3,Oc1cc(O)cc(C=Cc2ccc(O)c(O)c2)c1,16.6 µM (active)
4,Nc1ncnc2c1c(-c1cccc(OCc3ccccc3)c1)cn2C1CC(CN2CCC2)C1 (centres undefined),4.69 µM (active)
5,C=C[C@@H]1CN2CCC1C[C@@H]2C(O)c1ccnc2ccc(OC)cc12 (some centres undefined),16.6 µM (active)

# Test: Quantitative High-Throughput drug screen in 47 multiple myeloma cell lines against the NCATS MIPE library collection: H1112_PLB cell viability assay (AID 1918967; also: nearly all actives have a fitted effect of over 30% in size)
# Settings: H1112 myeloma cells viability, ATP luminescence, 48 h; series mostly up to 45.8 µM
# Summary of the method: as §1
row,SMILES,Potency
1,CC1CCN(c2cc(N3CCN(C)CC3)ccc2NC(=O)c2cc(C#N)c[nH]2)CC1,inactive
2,COc1cc2nccc(Oc3ccc(NC(=O)Nc4ccc(F)cc4F)c(F)c3)c2cc1OC,inactive
3,CC[C@H](CC#N)OC(=O)N[C@@H](C)c1cccc(NC(=O)Nc2ccc(-c3cnco3)c(OC)c2)c1,1.66 µM (active)
4,CC(C)CN(C[C@@H](O)[C@H](Cc1ccccc1)NC(=O)O[C@H]1CO[C@H]2OCC[C@H]21)S(=O)(=O)c1ccc(N)cc1,2.09 µM (active)
5,CCN1C[C@H](C)n2c(c(O)c3c(=O)n(Cc4ccc(F)c(Cl)c4)nc(C(=O)NC)c32)C1=O,inactive
6,CCCCCOC(=O)Nc1nc(=O)n([C@@H]2O[C@H](C)[C@@H](O)C2O)cc1F (some centres undefined),inactive
7,NC[C@H]1O[C@H](O[C@@H]2[C@@H](O)[C@@H](O[C@H]3O[C@H](CO)[C@@H](O)[C@H](N)[C@@H]3O)[C@H](N)C[C@@H]2N)[C@H](O)[C@@H](O)[C@H]1O,inactive
8,Clc1ccc(COC(Cn2ccnc2)c2ccc(Cl)cc2Cl)c(Cl)c1 (centres undefined),18.7 µM (active)
9,COc1cc(F)c(C(C)C)cc1-c1ccc(C(F)(F)F)cc1CN1C(=O)O[C@H](c2cc(C(F)(F)F)cc(C(F)(F)F)c2)[C@@H]1C,inactive
10,CC[C@H](C)C(=O)O[C@H]1C[C@H](O)C=C2C=C[C@H](C)[C@H](CC[C@@H](O)C[C@@H](O)CC(=O)O)[C@H]21,inactive
11,O=C(CO)N1CCC(c2[nH]nc(-c3ccc(Cl)cc3)c2-c2ccncn2)CC1,inactive
12,C#CCN(C)CC1=Cc2ccccc2Oc2ccccc21,inactive
13,CN1CCN(c2cccc(Nc3nc4c(-c5ccc(S(C)(=O)=O)cc5)cccn4n3)c2)CC1,2.35 µM (active)
14,COc1ccc(-c2oc3c(CC=C(C)C)c(O)cc(O)c3c(=O)c2O)cc1,16.6 µM (active)
15,CC(C)=CCCC(C)=CCCC(C)=CCCC(C)=CCCC(C)=CCCC(C)=CCCC(C)=CCCC(C)=CCCC(C)=CCO,inactive
16,O=C(NC[C@H](O)CO)c1ccncc1Nc1ccc(I)cc1F,13.2 µM (active)
17,C[C@@H]1[C@H](C)CC[C@]2(C(=O)O)CC[C@]3(C)C(=CC[C@@H]4[C@@]5(C)CC[C@H](O)C(C)(C)[C@H]5CC[C@]43C)[C@@H]12,inactive
18,CNC(=O)c1cc(COc2nnc(Nc3ccc(Cl)cc3)c3ccoc23)ccn1,inactive
19,CC[C@H]1OC(=O)[C@H](C)[C@@H](O[C@H]2C[C@@](C)(OC)[C@@H](O)[C@H](C)O2)[C@H](C)[C@@H](O[C@@H]2O[C@H](C)C[C@H](N(C)C)[C@H]2O)[C@](C)(O)C[C@H](C)C(=NOCOCCOC)[C@H](C)[C@@H](O)[C@]1(C)O,inactive
20,COc1ccc(-c2cc(=O)c3c(O)cc(O[C@@H]4O[C@H](CO[C@@H]5O[C@@H](C)[C@H](O)[C@@H](O)[C@@H]5O)[C@@H](O)[C@H](O)[C@@H]4O)cc3o2)cc1O,13.2 µM (active)
21,CN[C@@H](C)[C@H]1[C@H](O)C[C@@]2(C)[C@@H]3CC[C@H]4C(C)(C)[C@@H](NC)CC[C@@]45C[C@@]35CC[C@]12C,inactive
22,CC1C(=O)OC2C(O)C34C5CC(C(C)(C)C)C36C(OC(=O)C6O)OC4(C(=O)O5)C12O (centres undefined),inactive
23,Oc1cc(O)cc(C=Cc2ccc(O)c(O)c2)c1,13.2 µM (active)
24,C=C[C@@H]1CN2CCC1C[C@@H]2C(O)c1ccnc2ccc(OC)cc12 (some centres undefined),inactive
25,COc1cc2ncn(-c3cc(OCc4ccccc4S(C)(=O)=O)c(C#N)s3)c2cc1OC,3.72 µM (active)
26,CCNC(=O)Nc1ccc(Oc2ncnc(N)c2C=NOC)cc1Cl,inactive
27,CN[C@H]1[C@@H](O[C@@H]2[C@H](O[C@@H]3[C@@H](O)[C@@H](O)[C@@H](N=C(N)N)[C@@H](O)[C@@H]3N=C(N)N)O[C@H](C)[C@@]2(O)C=O)O[C@@H](CO)[C@@H](O)[C@H]1O,inactive

# Test: Quantitative High-Throughput drug screen in 47 multiple myeloma cell lines against the NCATS MIPE library collection: Karpas25_ECACC cell viability assay (AID 1918968; also: nearly all actives have a fitted effect of over 35% in size)
# Settings: Karpas25 myeloma viability, CellTiter-Glo ATP, 48 h; series mostly up to 45.8 µM
# Summary of the method: as §1
row,SMILES,Potency
1,CC1CCN(c2cc(N3CCN(C)CC3)ccc2NC(=O)c2cc(C#N)c[nH]2)CC1,inactive
2,COc1cc2nccc(Oc3ccc(NC(=O)Nc4ccc(F)cc4F)c(F)c3)c2cc1OC,inactive
3,CC(C)CN(C[C@@H](O)[C@H](Cc1ccccc1)NC(=O)O[C@H]1CO[C@H]2OCC[C@H]21)S(=O)(=O)c1ccc(N)cc1,3.72 µM (active)
4,CCN1C[C@H](C)n2c(c(O)c3c(=O)n(Cc4ccc(F)c(Cl)c4)nc(C(=O)NC)c32)C1=O,inactive
5,CCCCCOC(=O)Nc1nc(=O)n([C@@H]2O[C@H](C)[C@@H](O)C2O)cc1F (some centres undefined),18.7 µM (active)
6,NC[C@H]1O[C@H](O[C@@H]2[C@@H](O)[C@@H](O[C@H]3O[C@H](CO)[C@@H](O)[C@H](N)[C@@H]3O)[C@H](N)C[C@@H]2N)[C@H](O)[C@@H](O)[C@H]1O,inactive
7,Clc1ccc(COC(Cn2ccnc2)c2ccc(Cl)cc2Cl)c(Cl)c1 (centres undefined),18.7 µM (active)
8,CN(C)c1ccc(-c2nc3ncc(Cl)c(N4CCN(CC(=O)Nc5nccs5)CC4)c3[nH]2)cc1,2.64 µM (active)
9,COc1cc(F)c(C(C)C)cc1-c1ccc(C(F)(F)F)cc1CN1C(=O)O[C@H](c2cc(C(F)(F)F)cc(C(F)(F)F)c2)[C@@H]1C,inactive
10,CC[C@H](C)C(=O)O[C@H]1C[C@H](O)C=C2C=C[C@H](C)[C@H](CC[C@@H](O)C[C@@H](O)CC(=O)O)[C@H]21,inactive
11,O=C(CO)N1CCC(c2[nH]nc(-c3ccc(Cl)cc3)c2-c2ccncn2)CC1,inactive
12,CN1CCN(c2cccc(Nc3nc4c(-c5ccc(S(C)(=O)=O)cc5)cccn4n3)c2)CC1,inactive
13,COc1ccc(-c2oc3c(CC=C(C)C)c(O)cc(O)c3c(=O)c2O)cc1,14.8 µM (active)
14,CCCCCCCCCCCCCC(=O)N[C@H](CO)[C@H](O)c1ccc([N+](=O)[O-])cc1,18.7 µM (active)
15,CC(C)=CCCC(C)=CCCC(C)=CCCC(C)=CCCC(C)=CCCC(C)=CCCC(C)=CCCC(C)=CCCC(C)=CCO,inactive
16,C=CCc1cccc(C=NNC(=O)CN2CCN(Cc3ccccc3)CC2)c1O,18.7 µM (active)
17,O=C(NC[C@H](O)CO)c1ccncc1Nc1ccc(I)cc1F,6.62 µM (active)
18,C[C@@H]1[C@H](C)CC[C@]2(C(=O)O)CC[C@]3(C)C(=CC[C@@H]4[C@@]5(C)CC[C@H](O)C(C)(C)[C@H]5CC[C@]43C)[C@@H]12,inactive
19,CNC(=O)c1cc(COc2nnc(Nc3ccc(Cl)cc3)c3ccoc23)ccn1,inactive
20,CC[C@H]1OC(=O)[C@H](C)[C@@H](O[C@H]2C[C@@](C)(OC)[C@@H](O)[C@H](C)O2)[C@H](C)[C@@H](O[C@@H]2O[C@H](C)C[C@H](N(C)C)[C@H]2O)[C@](C)(O)C[C@H](C)C(=NOCOCCOC)[C@H](C)[C@@H](O)[C@]1(C)O,inactive
21,COc1ccc(-c2cc(=O)c3c(O)cc(O[C@@H]4O[C@H](CO[C@@H]5O[C@@H](C)[C@H](O)[C@@H](O)[C@@H]5O)[C@@H](O)[C@H](O)[C@@H]4O)cc3o2)cc1O,11.8 µM (active)
22,CN[C@@H](C)[C@H]1[C@H](O)C[C@@]2(C)[C@@H]3CC[C@H]4C(C)(C)[C@@H](NC)CC[C@@]45C[C@@]35CC[C@]12C,inactive
23,CC1C(=O)OC2C(O)C34C5CC(C(C)(C)C)C36C(OC(=O)C6O)OC4(C(=O)O5)C12O (centres undefined),inactive
24,Oc1cc(O)cc(C=Cc2ccc(O)c(O)c2)c1,7.43 µM (active)
25,Nc1ncnc2c1c(-c1cccc(OCc3ccccc3)c1)cn2C1CC(CN2CCC2)C1 (centres undefined),1.18 µM (active)
26,C=C[C@@H]1CN2CCC1C[C@@H]2C(O)c1ccnc2ccc(OC)cc12 (some centres undefined),1.66 µM (active)
27,CN[C@H]1[C@@H](O[C@@H]2[C@H](O[C@@H]3[C@@H](O)[C@@H](O)[C@@H](N=C(N)N)[C@@H](O)[C@@H]3N=C(N)N)O[C@H](C)[C@@]2(O)C=O)O[C@@H](CO)[C@@H](O)[C@H]1O,inactive
